According to the supplement of paper PMC11732987, “Enantioselective OTUD7B fragment discovery through chemoproteomics screening and high-throughput optimisation” (Communications Chemistry, 2025):

Columns and labels:
Test in all cases: log2 ratio of Biotin-Ahx-Ub-VS probe labelling (fragment/DMSO); higher = less target engagement (more negative = stronger competition), active = hit call of the paper (q ≤ 0.05, log2 ratio ≤ -1)
Conditions in all cases: compound concentration: 200 uM; treatment time: 3 h
ALG13 = molecular target: T1, ALG13 (UniProt Q9NP73)
T1 sequence (whole entry): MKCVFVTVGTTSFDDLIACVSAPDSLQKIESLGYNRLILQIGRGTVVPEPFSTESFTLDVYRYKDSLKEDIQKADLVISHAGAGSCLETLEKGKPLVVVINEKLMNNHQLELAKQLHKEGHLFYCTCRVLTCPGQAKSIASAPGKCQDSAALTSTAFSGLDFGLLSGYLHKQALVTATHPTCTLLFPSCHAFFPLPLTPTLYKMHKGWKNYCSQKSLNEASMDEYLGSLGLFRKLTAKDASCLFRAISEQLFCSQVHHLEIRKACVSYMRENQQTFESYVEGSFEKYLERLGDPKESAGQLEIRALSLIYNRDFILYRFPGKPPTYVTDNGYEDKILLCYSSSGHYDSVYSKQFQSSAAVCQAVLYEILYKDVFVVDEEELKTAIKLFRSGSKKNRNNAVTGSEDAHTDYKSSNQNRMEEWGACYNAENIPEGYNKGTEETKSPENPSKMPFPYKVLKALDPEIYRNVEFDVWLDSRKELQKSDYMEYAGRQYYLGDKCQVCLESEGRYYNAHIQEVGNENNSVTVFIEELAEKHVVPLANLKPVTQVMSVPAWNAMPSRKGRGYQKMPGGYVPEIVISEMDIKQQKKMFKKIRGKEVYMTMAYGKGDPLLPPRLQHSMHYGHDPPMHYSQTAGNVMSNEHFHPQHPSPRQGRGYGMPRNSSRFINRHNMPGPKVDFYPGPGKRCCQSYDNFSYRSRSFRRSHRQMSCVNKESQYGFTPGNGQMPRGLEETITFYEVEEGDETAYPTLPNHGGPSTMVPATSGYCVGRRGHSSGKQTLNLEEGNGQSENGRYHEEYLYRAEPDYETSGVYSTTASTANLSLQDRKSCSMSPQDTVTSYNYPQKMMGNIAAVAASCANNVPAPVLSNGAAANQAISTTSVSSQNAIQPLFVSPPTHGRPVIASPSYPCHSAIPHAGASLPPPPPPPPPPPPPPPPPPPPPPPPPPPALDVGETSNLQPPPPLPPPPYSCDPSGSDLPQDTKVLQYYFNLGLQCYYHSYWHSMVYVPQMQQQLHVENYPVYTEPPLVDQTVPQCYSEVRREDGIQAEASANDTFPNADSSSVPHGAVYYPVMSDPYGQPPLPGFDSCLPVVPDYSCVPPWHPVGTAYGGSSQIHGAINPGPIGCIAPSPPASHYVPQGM
Method in brief: (§1)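 Fragment (200 µM) or vehicle was incubated for 3 h with triplicate HEK293T lysate samples of 495 µg, which were then treated with Biotin-Ahx-Ub-VS at 0.5 µM final for 1 h. Labelled DUBs were enriched on NeutrAvidin, digested with LysC and trypsin, and analysed by diaPASEF LC-MS/MS. Values are average log2 fragment/vehicle ratios from an unpaired t-test on global-median-normalised Spectronaut label-free quantities, using proteins with ≥2 unique peptides.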

ATXN3 = ATXN3 (UniProt P54252)
Method in brief: as §1

BAP1 = molecular target: T2, BAP1 (UniProt Q92560)
T2 sequence (whole entry): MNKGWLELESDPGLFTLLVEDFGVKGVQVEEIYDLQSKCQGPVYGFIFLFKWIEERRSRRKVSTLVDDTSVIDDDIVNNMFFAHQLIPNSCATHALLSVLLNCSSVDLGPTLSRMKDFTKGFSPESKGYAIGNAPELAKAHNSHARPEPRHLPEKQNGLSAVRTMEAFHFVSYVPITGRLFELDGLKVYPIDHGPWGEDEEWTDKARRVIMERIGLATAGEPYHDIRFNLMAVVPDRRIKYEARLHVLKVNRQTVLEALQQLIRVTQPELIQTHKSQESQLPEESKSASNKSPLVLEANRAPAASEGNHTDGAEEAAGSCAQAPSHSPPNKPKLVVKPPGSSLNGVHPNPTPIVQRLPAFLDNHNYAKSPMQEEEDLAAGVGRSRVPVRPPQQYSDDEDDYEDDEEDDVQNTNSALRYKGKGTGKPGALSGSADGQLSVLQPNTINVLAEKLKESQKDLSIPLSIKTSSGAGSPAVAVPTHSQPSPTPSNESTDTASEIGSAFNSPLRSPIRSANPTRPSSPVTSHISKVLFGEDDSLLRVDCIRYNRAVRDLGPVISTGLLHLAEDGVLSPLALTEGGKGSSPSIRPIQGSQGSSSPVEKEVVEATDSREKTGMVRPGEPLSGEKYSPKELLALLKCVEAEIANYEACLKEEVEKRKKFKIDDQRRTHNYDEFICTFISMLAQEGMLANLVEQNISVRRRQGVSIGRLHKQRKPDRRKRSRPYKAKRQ
Method in brief: as §1

EIF3F = EIF3F (UniProt O00303)
Method in brief: as §1

EIF3H = EIF3H (UniProt O15372)
Method in brief: as §1

FAM105A = molecular target: T3, FAM105A (UniProt Q9NUU6)
T3 sequence (whole entry): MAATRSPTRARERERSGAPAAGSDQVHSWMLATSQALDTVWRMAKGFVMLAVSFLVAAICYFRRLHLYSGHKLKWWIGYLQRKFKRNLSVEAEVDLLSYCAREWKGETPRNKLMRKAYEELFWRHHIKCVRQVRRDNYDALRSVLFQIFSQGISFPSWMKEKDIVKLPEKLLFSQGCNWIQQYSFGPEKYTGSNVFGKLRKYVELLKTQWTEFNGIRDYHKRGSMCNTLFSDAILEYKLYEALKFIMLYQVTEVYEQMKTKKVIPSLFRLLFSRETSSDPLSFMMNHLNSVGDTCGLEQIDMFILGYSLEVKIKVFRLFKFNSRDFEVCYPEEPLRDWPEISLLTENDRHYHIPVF
Method in brief: as §1

OTUB1 = OTUB1 (UniProt Q96FW1)
Method in brief: as §1

OTUD4 = molecular target: T4, OTUD4 (UniProt Q01804)
T4 sequence (whole entry): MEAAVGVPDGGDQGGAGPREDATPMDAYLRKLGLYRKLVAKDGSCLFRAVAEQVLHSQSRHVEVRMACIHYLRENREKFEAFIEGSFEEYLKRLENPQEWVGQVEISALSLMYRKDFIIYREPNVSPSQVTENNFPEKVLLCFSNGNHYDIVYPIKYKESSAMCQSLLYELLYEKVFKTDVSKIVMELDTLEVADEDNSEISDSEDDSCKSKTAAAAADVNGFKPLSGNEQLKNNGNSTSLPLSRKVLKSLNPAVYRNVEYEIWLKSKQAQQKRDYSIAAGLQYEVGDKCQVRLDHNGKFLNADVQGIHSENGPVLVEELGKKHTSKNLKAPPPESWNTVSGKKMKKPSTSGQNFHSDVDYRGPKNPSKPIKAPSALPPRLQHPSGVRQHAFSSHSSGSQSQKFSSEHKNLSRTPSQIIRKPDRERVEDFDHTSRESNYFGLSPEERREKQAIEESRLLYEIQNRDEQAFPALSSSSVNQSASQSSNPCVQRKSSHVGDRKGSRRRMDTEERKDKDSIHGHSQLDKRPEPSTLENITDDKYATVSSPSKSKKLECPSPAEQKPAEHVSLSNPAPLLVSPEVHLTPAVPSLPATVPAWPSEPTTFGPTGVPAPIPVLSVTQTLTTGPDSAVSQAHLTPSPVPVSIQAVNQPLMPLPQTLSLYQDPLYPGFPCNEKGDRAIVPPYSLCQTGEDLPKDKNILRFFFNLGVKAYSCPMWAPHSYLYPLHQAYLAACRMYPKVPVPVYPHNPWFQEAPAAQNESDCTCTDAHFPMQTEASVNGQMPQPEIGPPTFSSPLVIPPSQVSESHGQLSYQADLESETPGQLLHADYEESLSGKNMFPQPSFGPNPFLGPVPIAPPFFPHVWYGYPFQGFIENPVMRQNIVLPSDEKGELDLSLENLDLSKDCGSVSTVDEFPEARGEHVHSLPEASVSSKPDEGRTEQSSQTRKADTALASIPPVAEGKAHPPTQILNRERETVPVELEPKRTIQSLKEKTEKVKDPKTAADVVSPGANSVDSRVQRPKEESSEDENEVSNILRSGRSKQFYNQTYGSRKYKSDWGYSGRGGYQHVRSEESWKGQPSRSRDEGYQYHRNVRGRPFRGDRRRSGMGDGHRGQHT
Method in brief: as §1

OTUD5 = molecular target: T5, OTUD5 (UniProt Q96G74)
T5 sequence (whole entry): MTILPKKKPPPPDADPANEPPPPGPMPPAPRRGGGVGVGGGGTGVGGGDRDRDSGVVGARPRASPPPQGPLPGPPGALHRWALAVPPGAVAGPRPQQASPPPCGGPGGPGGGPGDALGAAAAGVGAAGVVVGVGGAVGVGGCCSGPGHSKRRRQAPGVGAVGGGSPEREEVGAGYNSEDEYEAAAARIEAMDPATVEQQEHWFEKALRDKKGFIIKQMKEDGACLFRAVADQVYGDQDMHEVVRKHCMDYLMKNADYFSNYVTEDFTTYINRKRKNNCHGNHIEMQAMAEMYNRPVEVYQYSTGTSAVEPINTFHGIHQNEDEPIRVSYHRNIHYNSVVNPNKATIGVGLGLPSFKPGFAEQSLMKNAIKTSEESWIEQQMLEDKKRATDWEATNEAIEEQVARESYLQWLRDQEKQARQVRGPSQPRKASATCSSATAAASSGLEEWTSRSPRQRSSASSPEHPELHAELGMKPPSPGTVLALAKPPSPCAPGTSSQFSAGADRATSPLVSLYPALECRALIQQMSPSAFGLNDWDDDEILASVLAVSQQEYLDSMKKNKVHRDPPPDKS
Method in brief: as §1

Measured: log2 ratio of Biotin-Ahx-Ub-VS probe labelling

Sequence of OTUB1 (Q96FW1 whole entry): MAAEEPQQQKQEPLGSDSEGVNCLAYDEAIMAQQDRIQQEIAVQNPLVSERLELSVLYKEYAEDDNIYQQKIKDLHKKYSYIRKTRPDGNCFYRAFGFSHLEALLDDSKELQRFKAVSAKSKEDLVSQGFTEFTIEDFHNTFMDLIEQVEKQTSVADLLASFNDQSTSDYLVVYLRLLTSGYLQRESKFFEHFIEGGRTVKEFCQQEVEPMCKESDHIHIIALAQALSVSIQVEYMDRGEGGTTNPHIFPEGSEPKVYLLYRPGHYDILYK
Sequence of EIF3H (O15372 whole entry): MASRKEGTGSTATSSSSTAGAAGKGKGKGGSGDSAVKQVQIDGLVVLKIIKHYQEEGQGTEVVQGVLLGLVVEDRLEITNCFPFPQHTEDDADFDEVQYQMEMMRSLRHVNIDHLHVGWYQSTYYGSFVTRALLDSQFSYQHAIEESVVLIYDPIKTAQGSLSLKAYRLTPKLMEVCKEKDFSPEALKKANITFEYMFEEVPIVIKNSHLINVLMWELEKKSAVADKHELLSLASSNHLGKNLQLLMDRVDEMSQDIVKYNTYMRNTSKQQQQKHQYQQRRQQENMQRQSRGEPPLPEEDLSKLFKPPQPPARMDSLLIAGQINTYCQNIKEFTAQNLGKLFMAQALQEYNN
Sequence of ATXN3 (P54252 whole entry): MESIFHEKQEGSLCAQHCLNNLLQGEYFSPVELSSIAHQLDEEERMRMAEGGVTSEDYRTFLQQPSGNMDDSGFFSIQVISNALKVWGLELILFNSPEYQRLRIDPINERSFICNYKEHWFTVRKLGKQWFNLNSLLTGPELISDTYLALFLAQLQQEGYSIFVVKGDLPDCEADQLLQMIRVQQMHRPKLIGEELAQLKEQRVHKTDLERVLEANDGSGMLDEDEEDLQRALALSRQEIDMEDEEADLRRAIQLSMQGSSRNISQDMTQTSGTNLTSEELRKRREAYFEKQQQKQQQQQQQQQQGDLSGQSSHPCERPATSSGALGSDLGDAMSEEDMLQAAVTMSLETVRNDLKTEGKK
Sequence of EIF3F (O00303 whole entry): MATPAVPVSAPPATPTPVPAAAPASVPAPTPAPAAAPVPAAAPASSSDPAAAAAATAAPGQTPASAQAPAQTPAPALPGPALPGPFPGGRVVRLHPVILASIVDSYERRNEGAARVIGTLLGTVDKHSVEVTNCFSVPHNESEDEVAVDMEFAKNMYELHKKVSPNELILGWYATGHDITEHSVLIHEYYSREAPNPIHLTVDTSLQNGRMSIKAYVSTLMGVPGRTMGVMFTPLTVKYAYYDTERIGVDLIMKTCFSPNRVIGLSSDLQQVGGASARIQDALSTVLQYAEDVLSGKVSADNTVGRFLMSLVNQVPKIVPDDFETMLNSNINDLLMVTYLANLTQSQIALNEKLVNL

Cn1cc(CN(Cc2ccc(Cl)cc2)C(=O)CCl)cn1
inactive: ALG13 -0.382 | ATXN3 -0.833 | BAP1 -0.944 | EIF3F -0.0957 | EIF3H 0.132 | FAM105A -0.189 | OTUB1 -0.095 | OTUD4 0.0527 | OTUD5 -0.592
